# Source: ChEMBL document CHEMBL3988442, “University of Dundee, Small-Polar-MMV Screening Library” (2021)
# For some assays here: Results with a measured potency or affinity are listed apart.
# Tests used:
# Design in all cases: scale not given: direction of the effect not stated beside the values
# [1] = biological target: Protein translocase subunit SecA (Escherichia coli (strain K12)) (UniProt P10408); experiment: Assay to Identify E. coli SecA ATPase Inhibitors; type: functional; conditions: 30 µM
# [2] = biological target: T1, Ubiquitin-activating enzyme e1, putative (Leishmania donovani (strain BPK282A1)) (UniProt E9BSI1); experiment: Leishmania donovani Ubiquitin Activating Enzyme (LdE1); type: functional; conditions: 30 µM
# T1 sequence (whole entry): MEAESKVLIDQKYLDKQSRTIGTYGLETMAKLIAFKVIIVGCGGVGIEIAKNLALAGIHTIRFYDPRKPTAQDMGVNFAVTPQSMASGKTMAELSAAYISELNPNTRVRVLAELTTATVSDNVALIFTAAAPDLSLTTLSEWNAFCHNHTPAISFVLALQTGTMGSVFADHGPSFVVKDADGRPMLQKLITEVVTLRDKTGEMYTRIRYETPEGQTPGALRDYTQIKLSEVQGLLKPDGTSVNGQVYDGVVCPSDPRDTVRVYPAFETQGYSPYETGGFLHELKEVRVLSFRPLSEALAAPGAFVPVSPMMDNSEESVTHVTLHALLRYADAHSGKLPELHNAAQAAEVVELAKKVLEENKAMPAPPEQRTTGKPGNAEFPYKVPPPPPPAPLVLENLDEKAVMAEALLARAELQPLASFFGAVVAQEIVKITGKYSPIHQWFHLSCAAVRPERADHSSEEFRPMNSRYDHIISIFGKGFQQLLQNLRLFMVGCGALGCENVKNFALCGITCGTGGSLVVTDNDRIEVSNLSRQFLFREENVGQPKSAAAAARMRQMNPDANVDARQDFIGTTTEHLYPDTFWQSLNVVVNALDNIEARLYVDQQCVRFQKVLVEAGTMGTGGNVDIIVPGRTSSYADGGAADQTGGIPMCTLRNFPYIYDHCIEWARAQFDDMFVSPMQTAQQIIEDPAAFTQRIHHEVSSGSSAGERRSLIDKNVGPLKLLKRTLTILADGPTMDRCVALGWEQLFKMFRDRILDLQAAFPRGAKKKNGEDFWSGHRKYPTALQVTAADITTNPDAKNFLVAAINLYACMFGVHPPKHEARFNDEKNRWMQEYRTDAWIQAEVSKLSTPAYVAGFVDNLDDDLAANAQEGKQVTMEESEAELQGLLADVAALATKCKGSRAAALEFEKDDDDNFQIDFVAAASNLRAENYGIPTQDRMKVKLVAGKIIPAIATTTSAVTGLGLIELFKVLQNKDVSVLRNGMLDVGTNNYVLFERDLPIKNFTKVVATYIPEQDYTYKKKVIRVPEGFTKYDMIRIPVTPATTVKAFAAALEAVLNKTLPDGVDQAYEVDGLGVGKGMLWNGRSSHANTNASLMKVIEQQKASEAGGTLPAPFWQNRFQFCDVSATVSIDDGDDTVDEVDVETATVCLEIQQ
# [3] = biological target: AMP-activated protein kinase, AMPK (Homo sapiens) (UniProt P54646+O43741+P54619+Q9UGJ0+Q9Y478+Q13131+Q9UGI9); experiment: AMP-dependent Kinase enzyme assay. An in vitro enzyme assay that detects ADP turnover that is directly proportional to AMPK activity. This uses naive AMPK that is activated during the assay with MK-8722; type: functional; conditions: 30 µM
# [4] = biological target: Sialic acid-binding Ig-like lectin 9 (Homo sapiens) (UniProt Q9Y336); experiment: Hs-Siglec9 ALPHAscreen SOP 20170721; conditions: 10 µM
# Trypanosoma cruzi = experiment: Trypanosoma cruzi phosphomannomutase and mannose-1-phosphate guanylyltransferase assay; type: functional; conditions: 10 µM
# [5] = biological target: T2, Arginase-2, mitochondrial (Homo sapiens) (UniProt P78540); experiment: in vitro enzyme assay to detect the production of urea directly proportional to the activity of Arginase II; type: functional; conditions: 33.3 µM; also: in the data most compounds retested in dose-response had high values
# T2 sequence (whole entry): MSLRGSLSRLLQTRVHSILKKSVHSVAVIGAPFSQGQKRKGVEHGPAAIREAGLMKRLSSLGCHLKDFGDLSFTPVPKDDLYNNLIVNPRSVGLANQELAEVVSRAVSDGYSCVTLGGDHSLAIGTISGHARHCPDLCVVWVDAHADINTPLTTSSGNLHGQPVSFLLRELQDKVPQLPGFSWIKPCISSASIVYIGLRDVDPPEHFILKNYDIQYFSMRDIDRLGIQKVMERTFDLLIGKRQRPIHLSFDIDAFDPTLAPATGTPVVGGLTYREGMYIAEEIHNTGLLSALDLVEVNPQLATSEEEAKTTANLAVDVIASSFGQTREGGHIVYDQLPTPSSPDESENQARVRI
# [6] = biological target: T3, Proteasome subunit beta (Trypanosoma cruzi) (UniProt O96673); experiment: Trypanosoma cruzi proteasome chymotrypsin-like activity (TcProtChymo) assay.; also: in the data most compounds retested in dose-response had high values; type: functional; conditions: 9.37 µM
# T3 sequence (whole entry): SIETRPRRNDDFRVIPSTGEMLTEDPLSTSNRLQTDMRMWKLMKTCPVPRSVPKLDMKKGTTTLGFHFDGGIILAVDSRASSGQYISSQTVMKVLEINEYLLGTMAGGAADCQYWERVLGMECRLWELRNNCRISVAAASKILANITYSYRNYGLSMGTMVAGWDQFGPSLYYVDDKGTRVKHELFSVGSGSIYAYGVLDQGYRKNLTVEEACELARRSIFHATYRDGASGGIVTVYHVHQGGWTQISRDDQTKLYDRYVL
# Homo sapiens = organism: Homo sapiens; experiment: To identify inhibition of the IFN signalling (Jak-Stat) pathway via expression of an eGFP reporter gene under the control of an IFN-stimulated response element (ISRE) containing MxA promoter.; type: functional; conditions: 30 µM
# [7] = biological target: T4, Tyrosyl-tRNA synthetase, putative (Trypanosoma cruzi (strain CL Brener)) (UniProt Q4DSP6); experiment: Trypanosoma cruzi tyrosyl tRNA synthetase (TcYRS) _High Tyrosine SOP; type: functional; conditions: 30 µM; also: in the data most compounds retested in dose-response had high values
# T4 sequence (whole entry): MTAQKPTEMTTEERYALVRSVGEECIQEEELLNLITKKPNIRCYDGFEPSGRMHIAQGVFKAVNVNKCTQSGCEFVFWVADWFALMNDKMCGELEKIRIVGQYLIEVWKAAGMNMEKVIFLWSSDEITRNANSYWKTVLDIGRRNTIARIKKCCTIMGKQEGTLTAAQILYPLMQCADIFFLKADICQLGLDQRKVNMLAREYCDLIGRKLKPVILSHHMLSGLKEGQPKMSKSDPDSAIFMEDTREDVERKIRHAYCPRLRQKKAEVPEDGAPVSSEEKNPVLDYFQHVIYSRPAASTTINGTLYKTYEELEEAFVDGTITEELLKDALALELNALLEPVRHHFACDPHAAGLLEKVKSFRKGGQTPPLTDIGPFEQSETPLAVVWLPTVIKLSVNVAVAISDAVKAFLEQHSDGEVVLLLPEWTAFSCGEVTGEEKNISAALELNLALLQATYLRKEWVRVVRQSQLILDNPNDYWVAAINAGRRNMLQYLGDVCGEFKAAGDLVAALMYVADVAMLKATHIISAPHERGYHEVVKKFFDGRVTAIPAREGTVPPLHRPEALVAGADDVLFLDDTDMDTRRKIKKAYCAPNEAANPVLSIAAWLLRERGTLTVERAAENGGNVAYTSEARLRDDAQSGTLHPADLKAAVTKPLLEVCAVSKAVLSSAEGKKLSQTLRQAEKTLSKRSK
# [8] = biological target: T4, Tyrosyl-tRNA synthetase, putative (Trypanosoma cruzi (strain CL Brener)); experiment: Trypanosoma cruzi tyrosyl tRNA synthetase (TcYRS) SOP; type: functional; conditions: 30 µM
# [9] = biological target: Chromo domain-containing protein 1 (Saccharomyces cerevisiae (strain ATCC 204508 / S288c) (Baker's yeast)) (UniProt P32657); experiment: ScCHD-1 Enzyme Inhibition Assay; type: functional; conditions: 30 µM; also: in the data most compounds retested in dose-response had high values
# Sequence of Chromo domain-containing protein 1 (Saccharomyces cerevisiae (strain ATCC 204508 / S288c) (Baker's yeast)) (P32657 whole entry, the tested form may be a part): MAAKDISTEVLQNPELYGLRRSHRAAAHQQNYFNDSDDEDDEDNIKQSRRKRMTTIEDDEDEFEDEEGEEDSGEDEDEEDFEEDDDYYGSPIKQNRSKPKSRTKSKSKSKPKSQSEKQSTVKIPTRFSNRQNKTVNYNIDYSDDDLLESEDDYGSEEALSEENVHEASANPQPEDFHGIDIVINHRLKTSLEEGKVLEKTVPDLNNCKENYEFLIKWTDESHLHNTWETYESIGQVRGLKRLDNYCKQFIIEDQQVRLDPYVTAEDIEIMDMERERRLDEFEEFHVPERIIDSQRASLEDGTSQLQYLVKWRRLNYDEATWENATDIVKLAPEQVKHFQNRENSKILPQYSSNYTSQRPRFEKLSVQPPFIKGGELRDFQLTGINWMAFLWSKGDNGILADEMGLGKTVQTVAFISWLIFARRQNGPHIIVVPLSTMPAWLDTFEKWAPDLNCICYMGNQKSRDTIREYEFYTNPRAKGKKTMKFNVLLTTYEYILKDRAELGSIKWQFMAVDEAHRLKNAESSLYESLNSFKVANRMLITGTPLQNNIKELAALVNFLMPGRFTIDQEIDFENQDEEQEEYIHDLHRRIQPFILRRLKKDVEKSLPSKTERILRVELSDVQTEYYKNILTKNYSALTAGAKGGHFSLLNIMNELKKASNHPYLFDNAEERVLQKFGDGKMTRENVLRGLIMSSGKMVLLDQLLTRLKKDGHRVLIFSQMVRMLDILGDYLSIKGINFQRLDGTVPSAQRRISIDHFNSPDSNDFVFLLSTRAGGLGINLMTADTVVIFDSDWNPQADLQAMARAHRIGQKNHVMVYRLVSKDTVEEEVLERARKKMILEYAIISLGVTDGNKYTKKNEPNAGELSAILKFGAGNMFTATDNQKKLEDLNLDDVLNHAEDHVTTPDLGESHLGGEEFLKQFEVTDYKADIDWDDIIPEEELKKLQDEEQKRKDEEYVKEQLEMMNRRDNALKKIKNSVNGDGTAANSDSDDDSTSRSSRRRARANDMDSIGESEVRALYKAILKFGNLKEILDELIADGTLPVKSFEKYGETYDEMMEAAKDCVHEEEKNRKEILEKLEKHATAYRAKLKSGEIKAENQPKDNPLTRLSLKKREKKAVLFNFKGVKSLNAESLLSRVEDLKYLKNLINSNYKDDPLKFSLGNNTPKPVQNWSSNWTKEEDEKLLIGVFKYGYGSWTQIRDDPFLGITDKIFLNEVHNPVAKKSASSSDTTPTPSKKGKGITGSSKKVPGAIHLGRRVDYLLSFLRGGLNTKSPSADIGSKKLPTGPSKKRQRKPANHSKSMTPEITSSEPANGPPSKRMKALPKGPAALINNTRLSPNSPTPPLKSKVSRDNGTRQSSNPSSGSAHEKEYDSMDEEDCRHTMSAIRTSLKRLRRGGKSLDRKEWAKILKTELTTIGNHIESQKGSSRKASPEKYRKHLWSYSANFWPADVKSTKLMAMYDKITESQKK
# Sequence of Sialic acid-binding Ig-like lectin 9 (Homo sapiens) (Q9Y336 whole entry): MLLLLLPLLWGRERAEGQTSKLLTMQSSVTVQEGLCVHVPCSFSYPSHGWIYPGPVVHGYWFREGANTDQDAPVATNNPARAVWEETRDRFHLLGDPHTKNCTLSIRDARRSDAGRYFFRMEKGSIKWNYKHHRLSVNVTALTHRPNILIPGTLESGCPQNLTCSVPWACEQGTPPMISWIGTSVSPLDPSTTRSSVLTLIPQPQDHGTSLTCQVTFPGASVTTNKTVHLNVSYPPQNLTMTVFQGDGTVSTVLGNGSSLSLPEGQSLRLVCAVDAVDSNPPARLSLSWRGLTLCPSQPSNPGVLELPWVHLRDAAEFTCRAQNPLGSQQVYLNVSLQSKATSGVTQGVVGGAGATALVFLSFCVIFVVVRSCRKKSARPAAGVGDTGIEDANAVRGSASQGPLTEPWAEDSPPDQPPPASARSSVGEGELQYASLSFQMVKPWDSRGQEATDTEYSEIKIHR
# Sequence of Protein translocase subunit SecA (Escherichia coli (strain K12)) (P10408 whole entry): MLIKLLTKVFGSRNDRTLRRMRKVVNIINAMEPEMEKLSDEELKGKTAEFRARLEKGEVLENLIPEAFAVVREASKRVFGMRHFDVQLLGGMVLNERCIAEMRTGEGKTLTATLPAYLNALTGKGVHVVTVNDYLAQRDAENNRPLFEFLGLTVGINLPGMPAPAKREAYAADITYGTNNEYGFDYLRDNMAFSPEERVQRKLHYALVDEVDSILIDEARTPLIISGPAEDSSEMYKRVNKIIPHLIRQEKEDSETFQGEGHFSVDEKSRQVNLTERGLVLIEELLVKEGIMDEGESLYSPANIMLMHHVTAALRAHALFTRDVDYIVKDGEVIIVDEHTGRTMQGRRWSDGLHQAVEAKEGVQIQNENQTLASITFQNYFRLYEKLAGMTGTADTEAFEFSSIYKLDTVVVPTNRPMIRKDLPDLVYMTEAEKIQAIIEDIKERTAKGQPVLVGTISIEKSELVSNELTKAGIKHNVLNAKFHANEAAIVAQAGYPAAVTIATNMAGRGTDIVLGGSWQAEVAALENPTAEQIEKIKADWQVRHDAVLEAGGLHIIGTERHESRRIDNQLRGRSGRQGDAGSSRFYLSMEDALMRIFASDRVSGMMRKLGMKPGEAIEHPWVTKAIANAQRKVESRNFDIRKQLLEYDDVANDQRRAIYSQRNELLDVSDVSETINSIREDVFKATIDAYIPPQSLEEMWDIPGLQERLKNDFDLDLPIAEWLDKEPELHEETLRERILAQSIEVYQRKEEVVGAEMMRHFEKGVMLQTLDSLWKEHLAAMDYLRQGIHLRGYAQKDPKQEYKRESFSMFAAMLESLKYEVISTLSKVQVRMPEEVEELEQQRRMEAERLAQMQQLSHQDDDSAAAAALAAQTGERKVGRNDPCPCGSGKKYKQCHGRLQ
SMILES,Percent Effect [1] [%],Percent Effect [2] [%],Percent Effect [3] [%],Percent Effect [4] [%],Percent Effect (Trypanosoma cruzi) [%],Percent Effect [5] [%],Percent Effect [6] [%],Percent Effect (Homo sapiens) [%],Percent Effect [7] [%],Percent Effect [8] [%],Percent Effect [9] [%]
CCc1nc(CC(=O)N2CCN(c3cnccn3)CC2)cs1,-4.23,16.5,1.43,5.88,1.95,1.94,0.343,11.8,1.04,17.7,-26.3
CCc1nc(C)c(C(=O)NCCNc2cnccn2)s1,-1.34,21.1,-0.0117,-1.62,1.77,-1.44,15.8,4.13,9.36,25.9,-8.55
Cc1cnc(C(=O)N(CCN(C)C)Cc2ccc(Cl)cc2)cn1,-0.752,20.8,5.67,9.21,4.37,9.71,15.3,-3.66,4.21,10.3,-4.76
Cc1csc(CNC(=O)Nc2cc(C(F)(F)F)c[nH]c2=O)n1,-1.61,6.94,2.39,2.89,6.71,1.77,13.3,8.26,7.37,10.3,-3.2
